The nature of test [1]: Cellular Toxicity (caspase-3) Hek293 (AID 664).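 Further: cells exposed to compound for 16 h at 37 °C before readout.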 Particulars: HEK293 caspase-3 activation, DMSO = 0%, 100 µM tamoxifen = 100%; at 92.2 µM (top of the series). Put shortly:
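qHTS, HEK293 (human embryonic kidney), 16 h cpd exposure in complete medium. Caspase-3/7 activation = luminescence increase; normalized to DMSO/100 uM tamoxifen; Hill-fit AC50.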

The nature of test [2]: MultiTox-Fluor Cytotoxicity Assay - LYMP1-002 - Live Cells (AID 955).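 Further: cells exposed to compound for 16 hours; on the % scale 0 is the no-effect control and ±100 the full control effect.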 Summed up:
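Cells were seeded at 2500 per well and incubated 5 hr. Compounds were then added for 16 hr at 37 C, followed by MultiTox-Fluor reagent for 60 min at room temperature and fluorescence reading of viable-cell protease signal.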

A short description of test [3]: Cell Viability - LYMP2-005 (AID 967). Further: potency means the concentration at half of the fitted maximal effect. Summed up: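 LYMP2-005 human lymphoblastoid cells (2500/well) were treated with compounds for 24 h at 37 C. Intracellular ATP was then measured by CellTiter-Glo luminescence after 30 min at room temperature. AC50 values came from Hill-equation fits of qHTS concentration-response data.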
The nature of test [4]: Cell Viability - LYMP2-007 (AID 979).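 Further: cells exposed to compound for 24 h before reading; 0% = DMSO only and the negative end = 92 µM tetraoctylammonium bromide; nearly all actives have a fitted effect of over 60% in size.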 Summed up:
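Cells are seeded at 2500 per well and rested 5 hr. Compounds are then added over a concentration series for 24 hr at 37 C. CellTiter-Glo is added for 30 min at room temperature before luminescence reading.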

Test [5] is described as follows: Cell Viability - LYMP2-012 (AID 982).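 Further: cellular ATP by luciferase luminescence where a drop means cytotoxicity; cells exposed to compound for one day before reading; 0% = DMSO only and full loss = 92 µM tetraoctylammonium bromide; nearly all actives have a fitted effect of over 55% in size.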
Test [6] is described as follows: Cell Viability - LYMP2-020 (AID 986). Further: nearly all actives have a fitted effect of over 55% in size. Further: potency means the concentration at half of the fitted maximal effect. Put shortly:
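Seed 2500 cells per well and incubate 5 hr at 37 C. Add compounds at a concentration series and incubate 24 hr at 37 C. Add CellTiter-Glo, wait 30 min at RT, read luminescence, and fit a Hill curve for AC50.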

The nature of test [7]: Cell Viability - LYMP1-002 - Assay at 40 hr (AID 994). Further: nearly all actives have a fitted effect of over 60% in size. Further: potency means the concentration at half of the fitted maximal effect. Put shortly:
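Cells are plated at 2500 per well and rested 5 hr at 37 C. Compounds are added and incubated 40 hr at 37 C. CellTiter-Glo reagent is added for 30 min at room temperature before luminescence is read.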

For test [8], the target named is Estrogen receptor (Homo sapiens) (UniProt P03372). The experiment in a line: qHTS assay for small molecule antagonists of estrogen receptor alpha signaling (AID 588513; active means well fitted curve in the direction sought with a large enough effect in the signal ratio, with a control signal flat, not every such curve was filed as active; the % refers to the signal ratio; further: on the % scale 0 is the no-effect control and ±100 the full control effect). Summed up:
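Antagonist mode: inhibition of 0.5 nM 17-beta-estradiol-driven beta-lactamase reporter in HEK 293 ER-alpha-UAS-bla cells, 18 h at 37C, CCF4 readout after 2 h at RT. Normalised to estradiol and DMSO; titration fitted to Hill.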
On the technique in general: In qHTS, concentration-response curves come from the screen itself.

For test [9] the target is unchanged. The experiment in a line: qHTS assay for small molecule agonists of estrogen receptor alpha signaling (AID 588514; calls by dose curve;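 further: 0% = vehicle only and 100% = reference agonist; nearly all actives have a fitted effect of over 70% in size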). Put shortly:
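Efficacy is expressed against 20 nM 17-beta-estradiol (100%) and DMSO basal (0%); EC50 from Hill equation. Assay: beta-lactamase reporter in ER-alpha-UAS-bla HEK 293 cells, 18 h compound incubation, CCF4 detection.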

Test [10] in a line: qHTS assay for small molecule antagonists of peroxisome proliferator-activated receptor delta signaling (AID 588535; active means well fitted inhibition curve with a large enough effect in the signal ratio, with a control signal flat, not every such curve was filed as active; the % refers to the signal ratio;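 on max response: cells co-treated with a PPAR-delta agonist as stimulator during compound exposure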). Particulars: HEK293T PPARd-UAS-bla, beta-lactamase FRET ratio, 18 h; 460 nm channel. Put shortly:
(§1)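 Inhibition of PPAR-delta response element-driven beta-lactamase expression is measured in HEK293T cells exposed to a compound titration series for 18 hrs at 37 C. Half-maximal inhibition comes from Hill equation fitting.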

In test [11] the target is Peroxisome proliferator-activated receptor delta (Homo sapiens) (UniProt Q03181). The description is as above. Summed up: as §1
Peroxisome proliferator-activated receptor delta (Homo sapiens), sequence (Q03181 whole entry, looked up): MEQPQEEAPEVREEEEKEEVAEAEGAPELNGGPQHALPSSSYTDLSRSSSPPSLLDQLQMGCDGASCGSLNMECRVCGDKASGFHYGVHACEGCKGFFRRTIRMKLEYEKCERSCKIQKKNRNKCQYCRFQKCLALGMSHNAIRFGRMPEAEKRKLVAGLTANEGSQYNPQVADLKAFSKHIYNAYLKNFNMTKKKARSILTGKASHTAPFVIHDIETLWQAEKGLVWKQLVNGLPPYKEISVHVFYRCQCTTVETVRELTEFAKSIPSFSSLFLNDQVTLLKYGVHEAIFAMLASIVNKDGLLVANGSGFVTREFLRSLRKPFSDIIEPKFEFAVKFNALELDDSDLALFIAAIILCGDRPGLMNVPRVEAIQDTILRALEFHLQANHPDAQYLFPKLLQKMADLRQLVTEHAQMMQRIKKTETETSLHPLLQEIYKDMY
The target in test [12] is Mitogen-activated protein kinase 10 (Mus musculus) (UniProt Q61831). The experiment in a line: JNK3 AlphaScreen Assay (AID 530; active means well fitted curve in either direction with a large enough effect, not every such curve was filed as active;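 further: kinase came from lysate of stimulated human HepG2 cells; signal reports phosphorylation of biotinylated GST-cJun 1-79 at Ser73 with 10 µM ATP; on the % scale 0 is the no-effect control and ±100 the full control effect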). Summed up: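 Phosphorylation of biotinylated GST-cJun(1-79) at Ser73 is measured by AlphaScreen proximity luminescence. Enzyme is JNK3 in HepG2 lysates activated with interleukin-1beta and tumor necrosis factor alpha; ATP is 10 uM final.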
(Alpha assays give light when donor and acceptor beads are brought close together.)

A short description of test [13]: Cell Viability - LYMP1-002 - Assay at 16 hr (AID 948).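 Further: 0% = DMSO alone and full effect = 92 µM tetraoctylammonium bromide.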 Put shortly: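 ATP luminescence (CellTiter-Glo) was measured after 16 hr compound exposure at 37 C of 2500 lymphoblastoid LYMP1-002 cells per well. Concentration-response curves were fitted with the Hill equation to give AC50.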
Test [14] is described as follows: qHTS assay for cell viability of HEK293 cells (AID 743288). Further: on the % scale 0 is the no-effect control and ±100 the full control effect; nearly all actives have a fitted effect of over 50% in size. As to conditions: ATP luminescence (CellTiter-Glo), 18 h; max response: stronger effect = lower value. Put shortly: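 Readout is luciferase-coupled ATP content (CellTiter-Glo luminescence, 30 min room temperature) as a measure of metabolically competent cells. Parental HEK293 cells were plated 5 h or more before compound addition, then treated 18 h at 37 C.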

The nature of test [15]: Cell Viability - LYMP2-013 (AID 970). Further: nearly all actives have a fitted effect of over 55% in size. Further: potency means the concentration at half of the fitted maximal effect. Put shortly: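 Cytotoxicity is scored as a concentration-dependent drop in intracellular ATP in human lymphoblastoid cells after 24 hr compound exposure at 37 C. ATP is quantified by luciferase luminescence, and AC50 values come from Hill-equation modeling.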
Test [16] has as its target Glucocorticoid receptor (Homo sapiens) (UniProt P04150). The experiment in a line: qHTS assay for small molecule antagonists of glucocorticoid receptor signaling (AID 588533; active means well fitted inhibition curve with a large enough effect in the signal ratio, with a control signal flat, not every such curve was filed as active; the % refers to the signal ratio;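 further: cells stimulated with 2 nM dexamethasone as agonist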; further: potency means the concentration at half of the fitted maximal effect). Put shortly: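 Antagonist-mode qHTS: compound titrations added to GRE-bla HeLa cells, then dexamethasone 2 nM final; 18 h, 37 C. CCF4 FRET fluorescence normalized to dexamethasone and DMSO; IC50 from Hill fit.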

Test [17] addresses Peroxisome proliferator-activated receptor gamma (Homo sapiens) (UniProt P37231). The experiment in a line: qHTS assay for small molecule agonists of peroxisome proliferator-activated receptor gamma signaling (AID 588536; active means well fitted curve in the direction sought with a large enough effect in the signal ratio, with a control signal flat, not every such curve was filed as active; the % refers to the signal ratio;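 further: 0% = DMSO basal wells and 100% = rosiglitazone at 2 µM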). Summed up: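 Compound treatment: 16 h, 37 C, HEK293 GeneBLAzer cells. Detection: CCF4, 2 h RT. Values: Hill-fit EC50, efficacy as % of 2 uM rosiglitazone.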

Test [18] has the same target. The experiment in a line: qHTS assay for small molecule antagonists of peroxisome proliferator-activated receptor gamma signaling (AID 588537; active means well fitted inhibition curve with a large enough effect in the signal ratio, with a control signal flat, not every such curve was filed as active; the % refers to the signal ratio;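 further: reporter cells co-stimulated with 50 nM rosiglitazone agonist during compound treatment; % of control where 0% means no effect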). Summed up:
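Compounds are tested as concentration series for inhibition of rosiglitazone-driven (50 nM) reporter expression in GeneBLAzer PPAR-gamma-UAS-bla HEK293 cells. After 16 h at 37 C, CCF4 substrate is added for 2 h at room temperature and blue/green fluorescence is measured.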

Test [19] is described as follows: qHTS assay to identify small molecules that stimulate interleukin-8 (IL-8) secretion (AID 651758; active means well fitted activation curve with a large enough effect in the signal ratio; the % refers to the signal ratio; further: potency means the concentration at half of the fitted maximal effect; on activation: 0% is about no effect). Put shortly: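 Quantitative HTS in THP-1 monocytic cells at 2000 cells per well, with 16 hrs compound incubation at 37 C. IL-8 in the medium was then quantified by HTRF immunoassay, read after 1-3 hrs at room temperature.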

Each structure is given as a SMILES string. Values joined by “and” are separate entries in the source; they are usually repeats but may differ in a detail not shown here. Equal values may be shown once. Records with an inconclusive call do not appear. Some compounds were tested as several samples or in several runs, with calls that do not always agree. Active and inactive are the calls of the source. Unless noted, the call rests on the fitted dose curve; in most records, active means well fitted curve in the direction sought with a large enough effect; inconclusive means small, poorly fitted or top-dose-only effect, or another doubt; inactive means no such curve, though single readings can be large; an effect the other way counts as inactive or inconclusive.

Glucocorticoid receptor (Homo sapiens), sequence (P04150 whole entry, looked up): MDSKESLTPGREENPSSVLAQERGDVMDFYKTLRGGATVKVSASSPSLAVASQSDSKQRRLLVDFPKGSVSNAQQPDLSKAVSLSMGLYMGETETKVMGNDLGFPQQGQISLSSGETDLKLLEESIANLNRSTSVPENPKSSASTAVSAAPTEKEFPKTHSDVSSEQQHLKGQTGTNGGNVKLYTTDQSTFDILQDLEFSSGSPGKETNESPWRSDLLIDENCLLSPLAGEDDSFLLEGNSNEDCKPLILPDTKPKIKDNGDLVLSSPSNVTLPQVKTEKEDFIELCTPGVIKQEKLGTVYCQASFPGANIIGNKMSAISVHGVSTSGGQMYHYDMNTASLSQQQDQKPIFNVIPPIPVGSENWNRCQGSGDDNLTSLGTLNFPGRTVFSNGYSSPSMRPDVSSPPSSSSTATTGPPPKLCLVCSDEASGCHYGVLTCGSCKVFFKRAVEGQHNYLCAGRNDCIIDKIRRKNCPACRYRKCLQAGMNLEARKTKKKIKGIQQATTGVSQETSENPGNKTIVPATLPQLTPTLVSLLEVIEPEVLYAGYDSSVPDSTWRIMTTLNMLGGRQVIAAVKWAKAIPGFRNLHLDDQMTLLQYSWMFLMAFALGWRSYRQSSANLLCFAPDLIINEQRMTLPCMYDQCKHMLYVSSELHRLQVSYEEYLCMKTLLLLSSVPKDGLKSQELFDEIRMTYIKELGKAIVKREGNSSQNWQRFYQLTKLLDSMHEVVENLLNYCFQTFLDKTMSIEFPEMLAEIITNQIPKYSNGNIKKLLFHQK
Estrogen receptor (Homo sapiens), sequence (P03372 whole entry, looked up): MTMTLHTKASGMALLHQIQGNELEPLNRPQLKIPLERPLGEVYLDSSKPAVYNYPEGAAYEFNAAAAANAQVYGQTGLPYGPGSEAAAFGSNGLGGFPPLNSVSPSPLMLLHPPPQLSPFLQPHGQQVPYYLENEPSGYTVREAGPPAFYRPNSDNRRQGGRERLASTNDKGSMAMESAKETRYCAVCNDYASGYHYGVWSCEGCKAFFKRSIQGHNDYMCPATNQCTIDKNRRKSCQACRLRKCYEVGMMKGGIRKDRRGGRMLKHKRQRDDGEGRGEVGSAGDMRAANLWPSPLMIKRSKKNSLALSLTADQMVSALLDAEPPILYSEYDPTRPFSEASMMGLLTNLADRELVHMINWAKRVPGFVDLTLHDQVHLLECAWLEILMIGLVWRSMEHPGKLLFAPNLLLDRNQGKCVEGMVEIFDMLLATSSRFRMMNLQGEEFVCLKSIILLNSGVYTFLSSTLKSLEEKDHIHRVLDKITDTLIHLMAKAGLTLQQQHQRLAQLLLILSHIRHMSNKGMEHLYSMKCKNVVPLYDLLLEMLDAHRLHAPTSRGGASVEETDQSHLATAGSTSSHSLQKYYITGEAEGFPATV
Peroxisome proliferator-activated receptor gamma (Homo sapiens), sequence (P37231 whole entry, looked up): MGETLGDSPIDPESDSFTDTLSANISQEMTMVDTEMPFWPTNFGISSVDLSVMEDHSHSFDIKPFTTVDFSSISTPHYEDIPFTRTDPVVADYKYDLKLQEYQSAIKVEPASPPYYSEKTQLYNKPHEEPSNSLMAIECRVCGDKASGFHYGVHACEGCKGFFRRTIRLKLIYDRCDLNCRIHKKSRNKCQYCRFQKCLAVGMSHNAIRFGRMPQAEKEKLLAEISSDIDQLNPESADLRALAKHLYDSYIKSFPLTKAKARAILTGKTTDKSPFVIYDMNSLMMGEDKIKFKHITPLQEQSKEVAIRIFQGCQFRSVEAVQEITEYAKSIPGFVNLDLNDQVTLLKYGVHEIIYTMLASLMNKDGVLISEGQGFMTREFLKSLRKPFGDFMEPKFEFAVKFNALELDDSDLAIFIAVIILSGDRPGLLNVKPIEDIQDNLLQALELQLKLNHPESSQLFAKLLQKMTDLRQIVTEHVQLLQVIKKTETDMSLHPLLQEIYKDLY

With `O=[N+]([O-])c1cc(N(CCO)CCO)ccc1NCCO`, the caspase-3 activation in test [1] was -3.81% (inactive). For the same compound, the compound was classed as inactive in [2], in test [8] and in test [11]. The Potency entry in [3], in test [4], in [5], in [6], in test [7] and in [9] was “inactive” each time. In addition, in [10], the max response was 25% and 8.06%.
In the case of `O=Nc1ccc(Nc2ccccc2)cc1`, the Potency result in test [12] was “inactive”. Besides, in test [1], the caspase-3 activation is -5.38% (inactive).
Take `Cc1cc(-c2ccc(N=Nc3cc(S(=O)(=O)O)c4ccccc4c3N)c(C)c2)ccc1N=Nc1cc(S(=O)(=O)O)c2ccccc2c1N`: the compound was called inactive in test [2], in test [8] and in test [11]. Moreover, the Potency entry in [9] was “inactive”. Besides, in test [10], the max response is -39.2%.
For the compound `O=[N+]([O-])c1cc(Cl)c(Cl)c(Cl)c1Cl`, the Potency result in test [12], in [13], in test [3] and in [7] was “inactive” each time. Further, the caspase-3 activation in [1] was 2.6% (inactive). Besides, the call in [2] and in [11] was inactive. In addition, the figures for the max response in test [10] and in test [14] were 8.11% and -2.48% (inactive), respectively.
As for `CCCCC(CC)COP(=O)(OCC(CC)CCCC)OCC(CC)CCCC` (configuration not stated), the Potency entry in test [12], in test [13], in [15], in [4], in test [5] and in test [6] was “inactive” in each case. The Potency entry in test [7], in test [16] and in test [18] was “inactive” throughout. Besides, in test [10], the max response stood at 38.7%. Moreover, the call in [11] and in test [17] was inactive.
For `C=CC(=O)OCCCCCCOC(=O)C=C`, the Potency entry in test [12] and in [18] was “inactive” each time. Further, the Potency was 39.8 µM (active) in [3]; 39.8 µM (active) in [15]; 39.8 µM (active) in test [6]; 39.8 µM (active) and inactive in test [16]. Besides, the call in test [8] and in test [11] was inactive. Besides, the max response is 35% in test [10]; -28.7% (inactive) and -17.5% (inactive) in test [14].
For `Nc1ccccc1O`, the Potency result in [12], in [13], in [6], in test [7] and in test [9] was “inactive” in each case. Also, the outcome in [2], in test [8] and in test [11] was inactive. The max response in test [10] is 17.2%; in test [14], -3.09% (inactive). Besides, the Potency in test [19] was 66.8 µM (active).
For the compound `CC(C)(C)C(=O)C1C(=O)c2ccccc2C1=O`, in test [1], the caspase-3 activation is -1.93% (inactive). Besides, the Potency entry in test [13], in test [4], in test [6], in test [7], in test [9] and in [19] was “inactive” each time. Besides, the result in test [2] and in test [8] was inactive. For the same compound, the max response in [14] was -22.9% (inactive).
For the compound `Clc1nc2ccccc2nc1Cl`, the Potency entry in test [12], in test [13], in test [3], in test [7], in test [9] and in [16] was “inactive” in each case. Further, the caspase-3 activation in test [1] was 15.8% (inactive). Moreover, the compound was called inactive in test [2] and in test [8].
As for `O=C(OCC1CO1)C1CCCCC1C(=O)OCC1CO1` (configuration not stated), the Potency entry in [12], in [13] and in test [16] was “inactive” each time. Further, in [1], the caspase-3 activation was 4.8% (inactive). The compound was called inactive in test [2]. In addition, the Potency was 39.8 µM (active) in test [7] and 66.8 µM (active) in test [19].
As to `O=CC(=O)c1ccccc1`, the Potency result in test [12], in [3], in test [15], in [5], in test [6] and in test [7] was “inactive” each time. The Potency entry in [9], in test [16] and in [19] was “inactive” each time. In addition, the caspase-3 activation in test [1] is 3.78% (inactive). The compound was called inactive in [2], in [8] and in test [11]. In addition, the max response in test [10] was 7.18%; in [14], -4.94% (inactive).
Regarding `Cc1cc2nc(N)sc2cc1C`, the caspase-3 activation in test [1] is -7.89% (inactive). Moreover, the Potency result in [4], in [6], in [7] and in [18] was “inactive” throughout. Further, in [14], the max response is -12.3% (inactive).

Source of the values: PubChem BioAssay (NCATS).
